Experimental data reported in PubChem BioAssay AID686979 (National Center for Advancing Translational Sciences (NCATS), 2013).
Among all 420,000 compounds or so, about 50,000 (12%) were called active. Where a call stands in place of a potency, no number is given. About 26% were inconclusive and are not listed. The call rests on the fitted dose curve; in most records, active means well fitted inhibition curve with a large enough effect; inconclusive means small, poorly fitted or top-dose-only effect; inactive means flat fitted curve, though single readings scatter. This excerpt belongs to a sample that is enriched for actives.

Test: qHTS for Inhibitors of human tyrosyl-DNA phosphodiesterase 1 (TDP1): qHTS in cells in presence of CPT; further: nearly all actives have a fitted effect of over 55% in size
Conditions: chicken DT40 Tdp1-/-;hTDP1 cells + 20 nM CPT, ATP luminescence, 48 h; series mostly up to 46.2 µM
How it was run: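 Cell growth measured by CellTiter-Glo luminescence after a minimum 48 h, 37 C compound exposure with 20 nM CPT in Tdp1-knockout DT40 cells stably expressing hTDP1, seeded 400/well; qHTS titration format.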
Potency means the concentration at half of the fitted maximal effect.

Row | SMILES | Potency
1 | O=C(Cc1ccccc1)NCc1ccc(F)cc1 | inactive
2 | CC(=O)NC(Cc1c[nH]c2ccccc12)C(=O)NCCc1ccccc1 (stereo unspecified) | inactive
3 | COc1ccc(C(=O)Nc2c(Cl)cc(Cl)cc2C(=O)N2CCC(C)CC2)cc1 | inactive
4 | CC(C)C(=O)Nc1ccc2c3c(cccc13)CC2 | inactive
5 | O=C(OCc1ccccc1)c1ccc(O)cc1 | inactive
6 | CC(C)N(C(=O)CSc1nnc(NC2CC2)s1)c1ccccc1 | inactive
7 | Cc1cc(Br)cn2c(Cc3ccccc3C(F)(F)F)c(-c3ccc(Cl)cc3)nc12 | inactive
8 | CC(=O)c1c(C)[nH]c(C(=O)OCC(=O)Nc2c(C)n(C)n(-c3ccccc3)c2=O)c1C | inactive
9 | Cc1cc(/C=C2/NC(=O)NC2=O)c(C)n1-c1cccnc1 | inactive
10 | COc1ccc(C(=O)OCC(=O)N2CC(=O)Nc3ccccc32)cc1Br | inactive
11 | Cc1cccc(N2O[C@H]3C=CC2CCCC3)n1 | inactive
12 | Cc1ccc2nc(/C(C#N)=C\c3ccc(OC(=O)c4cccs4)cc3)[nH]c2c1 | 14.6 µM (active)
13 | NC(=O)c1ncn([C@@H]2O[C@H](CN=C3NS(=O)(=O)c4ccccc43)[C@@H](O)[C@H]2O)n1 | inactive
14 | CCCSC(=S)NC1CCS(=O)(=O)C1 (stereo unspecified) | 16.4 µM (active)
15 | O=C(Nc1ccc([N+](=O)[O-])cc1)C1(c2ccccc2)CCOCC1 | inactive
16 | COc1ccc(C(=O)c2oc3ccc(Br)cc3c2NC(C)=O)cc1 | inactive
17 | COc1cc(OC)cc(C(=O)NC(C(=O)N2CCC2)C(C)C)c1 (stereo unspecified) | inactive
18 | CCN(CC)CCCNC(=O)c1cn(C)c2ccc(S(=O)(=O)N(C)C3CCCCC3)cc2c1=O | inactive
19 | O=C(COc1ccccc1)NCc1ccc2c(c1)CCN2C(=O)c1ccc(F)cc1 | 16.4 µM (active)
20 | CC1(C(=O)NS(=O)(=O)c2ccc(Cl)cc2)CCN1C(=O)CC1CCCC1 (stereo unspecified) | inactive
21 | N#C/C(=C\c1ccc(O)c(O)c1)C(N)=O | inactive
22 | COc1ccc(CCN(C(=O)COc2ccccc2)c2nc(-c3ccccc3)cs2)cc1OC | inactive
23 | c1ccc(Cc2cc[n+](Cc3ccccc3)cc2)cc1 | 23.1 µM (active)
24 | Cc1ccc(CNS(=O)(=O)CCNC(=O)c2ccccc2)cc1 | inactive
25 | CC(C)CNC(=S)NNC(=O)c1nn(C)cc1Cl | inactive
26 | CC(=O)Nc1ccc(S(=O)(=O)N2CCN(CCCOc3cc(C)ccc3C)CC2)cc1 | 25.9 µM (active)

Row | SMILES | Potency
27 | Cn1cc(CCC(=O)NC2CC2)c2ccccc21 | inactive
28 | Cn1cccc1/C=N/NC(=O)CNc1cccc2ccccc12 | inactive
29 | CC(C)(O)CCC(O)[C@@](C)(O)C1CC[C@]2(O)C3=CC(=O)C4CC(O)C(O)C[C@]4(C)C3CC[C@]12C (stereo partly specified) | inactive
30 | CCN(CC)CC(=O)c1c[nH]c2ccc(OC)cc12 | inactive
31 | Cc1cc(C)c(C#N)c(SCc2[nH]nc3c2C(c2ccccc2)C(C#N)=C(N)O3)n1 (stereo unspecified) | inactive
32 | Cc1ccc(/C=C/C(=O)Nc2ccc([N+](=O)[O-])c(NC(=O)/C=C/c3ccc(C)o3)c2)o1 | 11.6 µM (active)
33 | O=C(CSc1ncc(CO)n1Cc1ccc(F)cc1)NCc1ccco1 | inactive
34 | CCC1(CC)NC(=O)N(CC(=O)OCC(=O)c2cc(C)c(C)cc2C)C1=O | inactive
35 | CCCCCCNCCn1cnc2c(N)ncnc21 | inactive
36 | COc1ccc(CCNC(=O)CSc2nnc(CNC(=O)c3cccs3)o2)cc1OC | inactive
37 | CC(C)(CCl)C(=O)Nc1ccc(Sc2ccc(F)cc2)cc1 | 5.8 µM (active)
38 | CSc1nnc(-c2ccc(C(F)(F)F)cn2)o1 | inactive
39 | C=CCOc1ccccc1/C=N/NC(=O)Cc1ccccc1 | inactive
40 | CCOC(=O)N1CCN(CCC(=O)Nc2ccccc2)CC1 | inactive
41 | Cc1cc(=O)n(CC(=O)Nc2cccc([N+](=O)[O-])c2)c(-n2nc(C)cc2C)n1 | 20.6 µM (active)
42 | Cn1c(=O)[nH]c(=O)c2c1[nH]c(=S)n2Cc1ccccc1 | inactive
43 | CN1CCN(C(=O)/C(=C\c2ccc3c(c2)OCO3)NC(=O)c2cccs2)CC1 | inactive
44 | C=C1CCN([C@@H](Cc2ccccc2)C(=O)N2CCOCC2)S(=O)(=O)c2ccccc21 | inactive
45 | CCN1CCN(c2ccc(S(=O)(=O)N3CCCCC3)cc2NC(=O)c2cccc(NC(C)=O)c2)CC1 | inactive
46 | O=C1CSc2ccc(C(=O)NCc3ccccn3)cc2N1 | inactive
47 | CCn1cc(C(=O)NCCC(=O)NCCO)c(=O)c2cc3c(cc21)OCO3 | inactive
48 | CC(C)C[C@H]1CNC(=O)C(=O)N1C[C@@H]1CCCN1C[C@H](Cc1ccccc1)N1C[C@H](CC(C)C)N(CC2CCCCCC2)C(=O)C1=O | inactive
49 | COc1ccccc1NC(=O)C1CCN(C(=O)c2ccc(C(C)(C)C)cc2)CC1 | 23.1 µM (active)
50 | CC(C)(C)OC(=O)N/N=C/c1ccc(C(=O)O)cc1 | inactive
51 | CC1CCN(c2ccc(S(=O)(=O)Nc3cc(C(=O)O)cc(C(=O)O)c3)cc2[N+](=O)[O-])CC1 | inactive
